# Source: PubChem (National Center for Advancing Translational Sciences (NCATS))
# Hits are enriched below; roughly 1.3% of the tested compounds scored in any of these assays.
# Vaccinia mCherry = inhibitors of vaccinia virus infection (mCherry reporter signal); Vaccinia virus mCherry reporter infection, fluorescence; actives 0.63% (n = 310,000); Potency, µM (top dose mostly 36.5 µM), for the others: top-dose activity change, negative = inhibition, actives largely listed as inhibitors; calls by dose curve; tested in A549 cells; further: nearly all actives have a fitted effect of over 35% in size
# AMA1-RON2 inh = AMA1-RON2 (P. falciparum) interaction inhibition. AlphaScreen AMA1-biotinylated RON2 peptide binding. Potency, µM (titrated, usually from 58.2 µM), for inactives: top-dose activity change, negative = inhibition, most hits filed as inhibitors. actives 0.2% (n = 360,000);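 further: 0% = vehicle wells and -100% = peptide control; nearly all actives have a fitted effect of over 45% in size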
#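 AMA1 (3D7) with his tag at 25 nM final met compounds first, then biotinylated RON2 peptide at 25 nM; detection used donor plus acceptor beads, 10 µg/mL apiece, read by AlphaScreen after 30 min at room temperature.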
# LmPK inhibitor = inhibitors of Leishmania mexicana pyruvate kinase; purified LmPK, Kinase-Glo ATP luminescence, 1 h; Potency, µM (highest dose often 57.5 µM), for the others: at the top dose activity change, negative = inhibition, usual class: inhibitors; actives 0.37% (n = 290,000); AID 1721
# Target sequence (Q27686 whole entry, looked up): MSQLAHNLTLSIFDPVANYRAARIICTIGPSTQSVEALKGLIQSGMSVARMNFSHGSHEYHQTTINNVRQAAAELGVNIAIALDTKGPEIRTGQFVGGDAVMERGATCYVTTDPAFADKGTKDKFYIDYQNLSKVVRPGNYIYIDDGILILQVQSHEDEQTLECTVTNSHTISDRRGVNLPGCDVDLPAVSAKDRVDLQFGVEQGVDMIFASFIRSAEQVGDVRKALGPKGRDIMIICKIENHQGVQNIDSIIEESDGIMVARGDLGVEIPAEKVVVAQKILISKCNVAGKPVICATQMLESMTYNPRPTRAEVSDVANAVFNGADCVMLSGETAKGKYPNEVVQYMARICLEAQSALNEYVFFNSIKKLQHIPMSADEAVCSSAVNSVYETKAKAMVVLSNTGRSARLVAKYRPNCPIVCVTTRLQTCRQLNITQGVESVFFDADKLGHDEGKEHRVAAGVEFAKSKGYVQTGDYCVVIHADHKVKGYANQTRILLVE
#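 In 50 mM imidazole pH 7.2 with 7 mM MgCl2, LmPK (0.1 nM) turned over PEP (0.5 mM) and ADP (0.1 mM) for 1 h at room temperature. Luciferase read-out of ATP.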
# VACV Venus inh = vaccinia inhibition (Venus reporter); Potency, µM (series often up to 36.5 µM), for the others: at the highest dose activity change, negative = inhibition, usual class: inhibitors; actives 0.46% (n = 330,000); Vaccinia virus Venus reporter expression, fluorescence; calls by dose curve; tested in A549 cells; further: nearly all actives have a fitted effect of over 30% in size
# RE007 growth inh = less growth of the S. pombe RE007 Vpr strain | Potency, µM (doses to about 92.2 µM), without a hit: at the top dose activity change, negative = less growth, usual class: inhibitors | S. pombe RE007 Vpr strain, BacTiter-Glo ATP luminescence, 24 h | actives 0.21% (n = 360,000); active means well fitted falling curve with a large enough effect; inconclusive means small, poorly fitted or top-dose-only effect; inactive means no such curve, though single readings can be large or run the other way; further: nearly all actives have a fitted effect of over 50% in size
#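 Fission yeast strain RE007, carrying one chromosomally integrated HIV-1 vpr copy, was seeded at OD 0.01 in PMG+AL medium with 23 nL pinned compound. After 24 h at 30 °C and 99% humidity, viability was read by BacTiter-Glo luminescence.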
# TbPYK inhibitor = blocks Trypanosoma brucei pyruvate kinase; actives 0.12% (n = 410,000); Potency, µM (highest dose often 76.8 µM), for the others: at the highest dose activity, negative = inhibition, usual class: inhibitors; TbPYK enzyme, Kinase-Glo Plus ATP luminescence, 45 min; further: nearly all actives have a fitted effect of over 50% in size
#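 Enzyme and substrate buffer are dispensed first and compound is pin-transferred. ADP at 130 uM final then starts the reaction, which runs 45 min at room temperature. Detection reagent is added for 10 min before luminescence is imaged.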
# An asterisk follows results filed as active; i = inactive; ? = inconclusive; / = no result given; ! = a repeat was not active; [ ] = dose if it differs, or a comment. Unless noted, the call rests on the fitted dose curve; in most records, active means well fitted curve in the direction sought with a large enough effect; inconclusive means small, poorly fitted or top-dose-only effect, or another doubt; inactive means no such curve, though single readings can be large; an effect the other way counts as inactive or inconclusive. Unless noted, on the % scale 0 is the no-effect control and ±100 the full control effect; potency means the concentration at half of the fitted maximal effect.
SMILES,Vaccinia mCherry,AMA1-RON2 inh,LmPK inhibitor,VACV Venus inh,RE007 growth inh,TbPYK inhibitor
O=C1c2ccccc2C(=O)c2ccccc21,-8.6%,/,/,-5.2%,/,0.6%
Cc1csc(NC(=O)CSc2ccc(-c3ccccn3)nn2)n1,/,31.6µM*,7.4%,/,-15.8%,-2.6%
NC(=S)N/N=C/c1cccc(Br)c1,?,56.4%,-2.8%,0.891µM*,-16.1%,-1.1%
CCN(c1ccccc1)S(=O)(=O)c1cc(C(=O)Nc2ccccc2Cl)ccc1F,-10.4%,28.0%,0.3%,-20.2%,15.4%,-4.1%
CN(Cc1ccc(F)cc1)S(=O)(=O)c1nnc(NC(=O)c2ccccc2Cl)s1,-12.3%,/,/,-9.8%,/,-12.5%[15.4 µM]
CCCCCCC(=O)N(O)C1CC(=O)N(c2ccc(F)cc2)C1=O (centres undefined),-9.8%,-7.5%,1.2%,10.2%,6.31µM*,?
COc1ccc(/C=C2/CCCC(CN(C)C)C2=O)cc1 (centres undefined),-5.0%,-20.8%,/,-9.8%,16.5%,-11.0%
COc1ccc(N2CCN(Cc3csc(C)c3-c3ccc(C)cc3)CC2)cc1,-12.8%,10µM*,12.1%,-2.4%,3.2%,-0.4%
CCS(=O)(=O)Nc1cc(C(=O)N2CCC[C@H]2CO)c2c(c1)nc(-c1ccccc1)n2C,-4.0%,/,/,-4.0%,/,/
COCC1CCCN(Cc2ccc3c(c2)CN(C(=O)c2cnn(C(C)C)c2)CCO3)C1 (centres undefined),-9.9%,/,/,2.9%,/,/
O=C(N/N=C/c1ccc(F)cc1)c1cc(-c2ccccn2)nc2ccccc12,-19.0%,16.8%,/,-14.5%,-12.4%,-2.5%
Cc1cnc(SCc2ccccn2)nc1C1CCCN(C(=O)c2noc3c2CCCC3)C1 (centres undefined),-16.1%,/,/,?,/,/
COc1ccc2cc(CNCc3ccccc3Cl)c(N3CCCC(CO)C3)nc2c1 (centres undefined),-6.4%,/,/,7.9%,/,/
OC(c1ccccc1)c1ncc(-c2ccc(Oc3ccccc3)cc2)[nH]1 (centres undefined),15.8µM*,-0.3%,/,?,20.2%,6.9%
CCC1CN(Cc2cn[nH]c2-c2ccc(F)cc2)Cc2cc(OC)ccc2O1 (centres undefined),-13.5%,/,/,-16.0%,/,/
Cc1c(C(=O)N2CC[C@@H]3CCCC[C@H]3C2)sc2ncnc(NCCc3ccccn3)c12,-5.5%,/,/,5.2%,/,/
O=C(CCS(=O)(=O)c1ccc(F)cc1)Nc1nnc(-c2cccs2)o1,?,74.4%,/,12.6µM*,-6.2%,10.4%
CCOC(=O)N1CCN(C(=O)CSc2nnc(-c3ccc(C)c(C)c3)o2)CC1,10µM*,-0.5%,3.4%,?,0.1%,3.1%
Cc1ccc(C(=O)Nc2ccc3c(c2)OCO3)o1,-3.8%,0.7%,17.8µM*,2.2%,?,?
C/C(=N\NC(=O)C12CCC(C)(C(=O)O1)C2(C)C)c1ccccc1O (centres undefined),?,146.6%,-3.2%,-23.7%,3.6%,1.3%
OCCN1CCN(Cc2ccc3c(c2)CN(Cc2cccn2-c2ccccn2)CCO3)CC1,-10.4%,/,/,-13.4%,/,/
COc1ccc(-c2cnc(C(O)c3ccccc3)[nH]2)cc1 (centres undefined),10.8%,3.9%,/,1.6%,4.9%[18.4 µM],4.5%
O[C@@H]1[C@@H](O)C=C2CCN3Cc4cc5c(cc4[C@H]1C23)OCO5 (some centres undefined),?,4.5%,/,3.98µM*,-2.6%,-0.8%
Cc1cc(C)cc(C(=O)Nc2ccc(NC(=O)c3cccs3)cc2)c1,10µM*,0.0%,1.7%,?,14.5%,3.9%
CCN1C(=O)CC(CC(=O)N2CCC(c3nc4ccc(F)cc4[nH]3)CC2)(c2ccccc2C)C1=O (centres undefined),-29.3%,/,/,-5.4%,/,/
SMILES,Vaccinia mCherry,AMA1-RON2 inh,LmPK inhibitor,VACV Venus inh,RE007 growth inh,TbPYK inhibitor
COCc1ccc(O)c2ncccc12,/,25.1µM*,4.2%,?,?,?
COc1cc(=O)n2c(c1C(=O)N(C)Cc1nonc1C)CCN(Cc1ccccc1F)CC2,-2.3%,/,/,1.0%,/,/
COc1ccc(OC)c(-n2c(-c3ccc(O)cc3O)n[nH]c2=S)c1,-10.6%,64.0%,8.91µM*,-18.1%,-3.9%,?
COC(=O)C1=C(c2cccc(OCc3ccccc3)c2)C[C@@H]2CC[C@H]1N2C(=O)NCc1ccc(N(C)C)cc1,-27.1%,11.2µM*,/,?,7.0%,-7.2%
Cc1ccc2c(c1)[C@]13CCCC[C@@H]1[C@@H](C2)N(C)CC3,/,/,/,/,/,-5.4%
COc1cccc(CN2CCC3(CCC(CNC(=O)c4ccccc4)O3)CC2)c1 (centres undefined),-9.2%,/,/,-9.4%,/,/
CCc1ccn2cc(-c3ccc4c(c3)OCO4)nc2c1,-22.3%,-10.5%,14.1µM*,-16.8%,?,?
CC1=C(CO)C(=O)OC([C@@H](C)C2CC[C@H]3C4C[C@H]5O[C@]56[C@@H](O)C=CC(=O)[C@]6(C)C4CC[C@]23C)C1 (some centres undefined),10µM*,-8.5%,0.4%,?,15.1%,0.5%
CN(C)c1ccc(CNC(=O)C2Cc3c(-c4ccccc4Oc4ccccc4)ccnc3O2)cc1 (centres undefined),9.3%,10µM*,/,-24.8%,18.1%,-2.3%
COc1ccc(NC(=O)Cc2ccccc2)cn1,-3.1%,2.7%,-1.1%,1.9%,28.4%,-1.7%
CCOc1ccc(-c2cccc(NS(=O)(=O)c3cc([N+](=O)[O-])ccc3Cl)c2)nn1,10µM*,-4.2%,/,?,5.3%,2.1%
O=C1CC(N2CCCN(C3CC(=O)N(c4ccc(F)cc4)C3=O)CC2)C(=O)N1c1ccc(F)cc1 (centres undefined),/,25.9%,-1.2%,?,4.47µM*,-9.2%
COc1ccc(F)c(CN2CCOc3ccc(CN4CCC(O)(c5cccnc5)CC4)cc3C2)c1,-19.6%,/,/,-8.2%,/,/
Cc1ccc(/C=[N+](\[O-])c2ccc(N(C)C)cc2)c2nsnc12,1.4%,25.1µM*,-2.2%,11.5%,3.98µM*,-19.9%
COC(=O)c1c(OCc2ccccn2)cc(=O)n2c1CCN(Cc1ccc3nsnc3c1)CC2,-2.5%,/,/,0.0%,/,/
O=C(Nc1ccc2c(c1)OCO2)c1cccs1,/,3.3%,25.1µM*,/,?,-14.2%
Fc1cccc(/C=N/Nc2nncc3ccccc23)c1,/,-3.8%,-17.7%,/,?,-12.2%
O=C(NCC1CCCCN1)c1cc(OCC(F)(F)F)ccc1OCC(F)(F)F (centres undefined),35.5µM*!,2.1%,-5.1%,10µM*!,5.6%,-11.4%
